# Source: PubChem BioAssay (National Center for Advancing Translational Sciences (NCATS))
# GLS inhibitor: qHTS for Inhibitors of Glutaminase (GLS) | GLS enzymatic activity, qHTS titration | Glutaminase kidney isoform, mitochondrial (Homo sapiens), O94925 | AID 624170, 2012 | Potency, µM (titrated, usually from 45.5 µM), usual class: inhibitors | 410,000 compounds, 0.21% hits
#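 Two-point fluorescence kinetic (t0, 30 min RT) for hKGA; glutamate detected via glutamate oxidase–HRP–Amplex Red. Substrate: 1 mM L-glutamine solution; buffer 45 mM KH2PO4, pH 8.2.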
# VDR inh: Inhibitors of the vitamin D receptor (VDR): qHTS | Potency, µM, usual class: inhibitors | VDR-SRC2-3 peptide fluorescence polarization, 2 h | Vitamin D3 receptor (Homo sapiens), P11473 | AID 504847, 2011 | 400,000 compounds, 0.93% hits
# Target sequence (P11473 whole entry, looked up): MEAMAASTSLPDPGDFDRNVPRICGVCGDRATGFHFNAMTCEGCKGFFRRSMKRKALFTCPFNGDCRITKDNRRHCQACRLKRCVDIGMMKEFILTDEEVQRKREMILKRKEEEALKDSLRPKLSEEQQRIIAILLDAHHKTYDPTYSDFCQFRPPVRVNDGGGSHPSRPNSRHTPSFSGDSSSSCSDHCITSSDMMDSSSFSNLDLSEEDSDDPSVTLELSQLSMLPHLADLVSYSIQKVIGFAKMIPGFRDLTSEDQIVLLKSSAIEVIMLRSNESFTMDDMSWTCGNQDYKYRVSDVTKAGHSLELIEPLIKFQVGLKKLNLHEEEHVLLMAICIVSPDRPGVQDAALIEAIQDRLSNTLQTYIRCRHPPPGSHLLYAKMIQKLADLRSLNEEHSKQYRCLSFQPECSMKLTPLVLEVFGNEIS
#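 Compounds are added to VDR with labelled SRC2-3 coactivator peptide and held 2 h at room temperature. Inhibition of the VDR–peptide interaction is then read as a change in fluorescence polarization.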
# GCN5L2 inh: qHTS Assay for Inhibitors of GCN5L2; Histone acetyltransferase KAT2A (Homo sapiens), Q92830; GCN5L2 HAT assay, ThioGlo1 CoA-SH fluorescence; Potency, µM (highest dose often 58.9 µM), usual class: inhibitors; 390,000 compounds, 0.21% hits
#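 Free CoA generated was detected with ThioGlo1 (50uM) fluorescence at Ex340nm/Em540nm, read immediately and after 20 min at room temperature. Enzyme, 20 nM in HEPES pH 7.5 buffer, saw compounds 15 min before adding 75uM H3(1-25) peptide and 70uM acetyl-CoA.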
# TrxR1 inh: qHTS Assay for Inhibitors of Mammalian Selenoprotein Thioredoxin Reductase 1 (TrxR1): qHTS; Potency, µM (titrated, usually from 114 µM), usual class: inhibitors; recombinant rTrxR1, NADPH fluorescence consumption, selenite substrate; AID 588453, 2011; Thioredoxin reductase 1, cytoplasmic (Rattus norvegicus), O89049; 390,000 compounds, 1% hits; note: nearly all actives have a fitted effect of over 65% in size
#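 Rat TrxR1 (90 nM in the dispensed reagent) was pre-reduced with 400 uM NADPH for 5 min at room temperature, then incubated with compound for 15 min. After 400 uM selenite was added, NADPH fluorescence (Ex 340/Em 450 nm) was followed for 8 min.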
# Sfp PPTase inh: qHTS Assay for Inhibitors of Bacillus subtilis Sfp phosphopantetheinyl transferase (PPTase); 4'-phosphopantetheinyl transferase ffp (Bacillus subtilis), Q9F4F7; Biochemical Sfp PPTase activity, qHTS; Potency, µM, usual class: inhibitors; 310,000 compounds, 3.5% hits; AID 1490, 2009;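 note: the enzyme is Sfp with the accession as filed and its product quenches rhodamine fluorescence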
#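 Reaction rates are the 30-min fluorescence difference (ex 525, em 598 nm) in wells containing 15 nM Sfp, 5 uM rhodamine-CoA and 12.5 uM BHQ-2-YbbR at pH 7.6 with 10 mM MgCl2.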
# TrxR1 substrate: qHTS Assay for Substrates of Mammalian Selenoprotein Thioredoxin Reductase 1 (TrxR1): qHTS | Thioredoxin reductase 1, cytoplasmic (Rattus norvegicus), O89049 | 390,000 compounds, 0.01% hits | Potency, µM (series often up to 114 µM) | purified TrxR1 substrate turnover, NADPH consumption readout | AID 588456, 2011; note: nearly all actives have a fitted effect of over 50% in size
#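 Rat TrxR1, dispensed at 90 nM, was prereduced with 400 uM NADPH (final) for 5 min at ~22 deg C, then incubated with compound 15 min before 400 uM selenite. A first-read NADPH fluorescence drop versus no-compound background flagged substrates.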
# Hits are given with their value; 0 = inactive; ? = inconclusive; - = no result shown; [ ] = remark or other dose. The list is not random: actives were taken first. Their share in the collection is about 3.8%. Calls come from the whole dose curve; as a rule, active = well fitted curve in the direction sought with a large enough effect; inconclusive = small, poorly fitted or top-dose-only effect, or another doubt; inactive = no such curve, though single readings can be large; an effect the other way counts as inactive or inconclusive.
SMILES,GLS inhibitor,VDR inh,GCN5L2 inh,TrxR1 inh,Sfp PPTase inh,TrxR1 substrate
Cc1ccccc1-c1nc2ccccc2c(=O)o1,0,-,-,-,-,-
O=C(O)c1cc(N=Nc2ccc(O)c(C(=O)O)c2)ccc1O,0,0,0,-,0,-
CC(C(=O)NC1C=CS(=O)(=O)C1)N1C(=O)/C(=C\c2ccccc2)SC1=S (stereo not drawn),0,0,0,0,13µM,0
O=[N+]([O-])c1cccc(/C([O-])=C(/C(=S)Nc2cccc3ccccc23)[n+]2ccccc2)c1,0,0,0,0,35µM,0
CC(=O)Oc1cccc(N2C(=O)C3C4C=CC(C4=C(C)C)C3C2=O)c1 (stereo not drawn),0,?,0,39.8µM,56.2µM,0
CNC(=O)c1ccc(-c2sc3nc(N4CCOCC4)c4c(c3c2N)CC(C)(C)OC4)o1,0,0,0,0,79µM,0
COCCN(C(=O)CSc1nn(-c2ccc(F)cc2)c(=S)s1)c1c(N)n(CC(C)C)c(=O)[nH]c1=O,0,0,0,0,-,0
CCN1C(=O)/C(=c2\sc3nc(=O)c(Cc4ccccc4)nn3c2=O)c2ccccc21,0,?,0,?,25.1µM,0
O=C(O)c1ccc(N/N=C/C(Br)=C/c2ccccc2)cc1,0,0,0,32µM,?,0
O=C(C1=C(c2ccccc2)C(=O)c2ccccc2C1=O)c1ccccc1,0,0,0,0,0,0
COc1ccc2c(c1)Cc1sc(NC(=O)c3cccs3)nc1-2,0,0,0,0,25µM,0
CN1/C(=C\C(=O)Nc2ccc(Cl)cc2)C(C)(C)c2ccccc21,0,0,0,0,0,0
O=C(C[n+]1cc(-c2ccccc2)n2c1CCC2)Nc1nc(-c2ccccc2)cs1,0,0,0,0,56µM,0
CC(C)Oc1ccc(C(=O)NC(=S)Nc2ccc(CN3CCOCC3)cc2)cc1,0,0,0,?,0,0
Cc1cc(=O)n2cccc(O)c2n1,0,0,0,0,56µM,0
CCOC(=O)c1cc(CC)sc1N1C(=O)CC(Sc2ccccc2C(=O)O)C1=O (stereo not drawn),0,0,0,?,3.55µM,0
CCCOCC1CC(CCc2nc(=S)[nH][nH]2)C(=O)O1 (stereo not drawn),0,?,0,0,56µM,0
CC1CC2(CC(C)(C(=O)CSc3n[nH]c(-c4ccccc4Cl)n3)OC2=O)C(=O)O1 (stereo not drawn),0,0,0,?,0,0
O=C(CSc1nccc(=O)[nH]1)N1N=C2/C(=C/c3ccco3)CCCC2C1c1ccco1 (stereo not drawn),0,0,?,0,10µM,0
OC1=C(O)c2nc3cc(C(F)(F)F)ccc3nc21,0,0,0,2µM,50µM,0
O=C(O)Cn1cc(C(=S)N2CCOCC2)c2ccccc21,0,?,0,0,50µM,0
CCOc1ccc(OCCOCCN2CCc3ccccc3C2)cc1,-,0,0,0,0,0
CN1CCN(C(=S)c2ccc(N(C)C)cc2)CC1,0,?,0,0,0,0
COC(=O)c1c(N2C(=O)CC(Sc3ccccc3C(=O)O)C2=O)sc(C)c1C (stereo not drawn),0,?,0,?,0,0
CCN(CC)C1CCN(C(=O)c2cc(COc3cccc4cccnc34)on2)C1 (stereo not drawn),0,0,0,0,0,0
SMILES,GLS inhibitor,VDR inh,GCN5L2 inh,TrxR1 inh,Sfp PPTase inh,TrxR1 substrate
C=CCN1C(=O)/C(=c2\sc3nc(=O)c(Cc4ccccc4)nn3c2=O)c2ccccc21,?,?,0,?,12.6µM,0
COCCN=c1scc(-c2ccc3c(c2)NC(=O)CO3)n1/N=C(\C)c1ccc(O)cc1,0,0,0,0,89µM,0
CC(C)CCNC(=O)c1ccc2c(c1)NC(=O)C(CS(=O)(=O)Cc1ccc(F)cc1)N2 (stereo not drawn),13µM,0,0,0,-,0
CC1CCc2c(sc(NC(=O)c3nc4ncccn4n3)c2C#N)C1 (stereo not drawn),0,?,0,0,22µM,0
Cc1ccccc1NC(=O)COC(=O)c1ccc(CSc2ccc(Cl)cc2)cc1,0,0,0,0,0,0
CC(OCC(O)CN1CCCCC1CCO)c1ccc(Cl)cc1 (stereo not drawn),0,0,0,0,0,0[0.457 µM]
COc1cc2c(=O)n(Cc3ccco3)c(=O)n(CC(=O)c3cccc(Br)c3)c2cc1OC,0,0,0,0,79µM,0
CC(=O)OCC1=C(C(=O)O)N2C(=O)C(NC(=O)c3ccc(F)cc3)C2SC1 (stereo not drawn),0,0,0,?,0,0
COC(=O)c1[nH]c2ccc(F)cc2c1NC(=O)CCN1CCN(Cc2ccc3c(c2)OCO3)CC1,0,0,0,0,0,0
CCc1nnc(NS(=O)(=O)c2ccc(N/C=C/C(=O)c3ccc(C)cc3)cc2)s1,0,0,0,0,0,0
COc1ccccc1N(C(=O)CCl)c1cn(C(C)=O)c2ccccc12,0,0,0,4µM,0,0
COc1ccc(N2C(=O)NC3CC2(C)Oc2ccc(Cl)cc23)cc1OC (stereo not drawn),0,0,0,0,0,0
COC(=O)C1=C(C(=O)OC)[N+]2=C3N(C(=O)NC2(C)C)[C@H](CO)C[C@@]32c3ccccc3N(Cc3ccccc3)[C@@H]12,0,0,-,0,-,0
O=C(c1ccco1)N1CCN(C(c2ccc(F)cc2)c2nnnn2Cc2cccs2)CC1 (stereo not drawn),0,0,0,0,0,0
S=c1[nH]nc2nnc3ccccc3n12,0,0,0,0,56µM,0
Cc1ccc(C2C=C(c3ccccc3)Nc3ncnn32)cc1 (stereo not drawn),0,?,-,45µM,-,0
CCOc1ccc2nc3cc(N)ccc3c(N)c2c1,0,13µM,?,-,0,-
Cc1ccc(C(=O)/C=C2\NCC(C)NC2=O)cc1 (stereo not drawn),0,0,0,0,0,0
C=CCN1C(=O)/C(=c2\sc3nc(=O)c(Cc4ccc(OC)c(OC)c4)nn3c2=O)c2ccccc21,0,39.8µM,0,?,15.8µM,0
COc1ccc(-c2csc3nc(-c4cccnc4)nc(Cl)c23)cc1OC,0,?,0,0,25.1µM,0
O=C1c2ccccc2-c2onc3c(N4CCN(CCO)CC4)cc(N4CCN(C(=O)c5ccco5)CC4)c1c23,0,0,0,?,5.01µM,0
CSCCC1C(C#N)=C(N)Oc2n[nH]c(-c3cccs3)c21 (stereo not drawn),0,0,0,10µM,0,0
Cc1csc(NC(=O)CSc2nc3sc(C)c(C)c3c(=O)[nH]2)n1,0,?,0,0,20µM,0
